PubChem BioAssay
For some assays here: Results with a measured potency or affinity are listed apart. Calls of active or inactive are those of the source. Unless noted, the rule behind the calls is not given here.

Legend:
[1] = antimalarial activity against Dd2 strain (AID 2302;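 active = growth inhibition above 50% at the single 2 µM test dose, taken to imply half-maximal potency below 2 µM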;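 note: 0% = DMSO untreated growth and 100% = chloroquine plus artemisinin killed control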); details: P. falciparum Dd2 in RBCs, LDH growth readout, 72 h; at 2 µM; active compounds read high
[2] = human hepatoma cell viability loss – ATP luminescence, cytotoxicity control for P. falciparum antimalarial project, primary screen (AID 2303;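 active = inhibition above 50%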;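 note: 0% = DMSO wells and 100% = digitonin-killed cells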); details: HepG2 viability, 24-48 h, at 10 µM, active compounds read high
[3] = molecular target: L-lactate dehydrogenase (Plasmodium falciparum (isolate CDC / Honduras)) (UniProt Q27743); experiment: PfLDH activity inhibition – cell lysate, 3D7 strain, counter-screen for P. falciparum growth inhibition project (AID 2304);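 note: 0% = vehicle and 100% = reference inhibitor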; details: P. falciparum 3D7 crude extract, LDH APAD/NBT absorbance; at 2 µM; active compounds read high
Chain of L-lactate dehydrogenase (Plasmodium falciparum (isolate CDC / Honduras)) (Q27743 whole entry, looked up): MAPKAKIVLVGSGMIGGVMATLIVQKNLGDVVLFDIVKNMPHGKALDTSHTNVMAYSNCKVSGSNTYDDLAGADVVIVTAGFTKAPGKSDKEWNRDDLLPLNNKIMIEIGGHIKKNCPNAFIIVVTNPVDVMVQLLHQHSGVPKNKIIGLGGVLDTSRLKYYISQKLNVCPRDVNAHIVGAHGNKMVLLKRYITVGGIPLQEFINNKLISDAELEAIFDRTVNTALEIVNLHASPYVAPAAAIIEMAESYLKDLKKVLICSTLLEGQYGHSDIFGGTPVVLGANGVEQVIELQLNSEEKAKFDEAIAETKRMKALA

[4] = inhibition of 3D7 malaria parasite growth – strain 3D7 (AID 2306);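 note: 0% = DMSO wells and 100% = chloroquine plus artemisinin control wells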; details: P. falciparum 3D7 erythrocytic growth, LDH absorbance, 72 h; at 2 µM; active compounds read high
[5] = molecular target: Calcium-dependent protein kinase 1 (Plasmodium falciparum (isolate 3D7)) (UniProt P62344); experiment: PfCDPK1 kinase inhibitors, biochemical, TCAMS library (AID 1159585; cut-off not given, nearly all actives have IC50 up to about 0.98 µM;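 note: inhibitors leave more ATP so luminescence rises with inhibition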); details: recombinant PfCDPK1, Kinase-Glo ATP depletion luminescence
Chain of Calcium-dependent protein kinase 1 (Plasmodium falciparum (isolate 3D7)) (P62344 whole entry, looked up): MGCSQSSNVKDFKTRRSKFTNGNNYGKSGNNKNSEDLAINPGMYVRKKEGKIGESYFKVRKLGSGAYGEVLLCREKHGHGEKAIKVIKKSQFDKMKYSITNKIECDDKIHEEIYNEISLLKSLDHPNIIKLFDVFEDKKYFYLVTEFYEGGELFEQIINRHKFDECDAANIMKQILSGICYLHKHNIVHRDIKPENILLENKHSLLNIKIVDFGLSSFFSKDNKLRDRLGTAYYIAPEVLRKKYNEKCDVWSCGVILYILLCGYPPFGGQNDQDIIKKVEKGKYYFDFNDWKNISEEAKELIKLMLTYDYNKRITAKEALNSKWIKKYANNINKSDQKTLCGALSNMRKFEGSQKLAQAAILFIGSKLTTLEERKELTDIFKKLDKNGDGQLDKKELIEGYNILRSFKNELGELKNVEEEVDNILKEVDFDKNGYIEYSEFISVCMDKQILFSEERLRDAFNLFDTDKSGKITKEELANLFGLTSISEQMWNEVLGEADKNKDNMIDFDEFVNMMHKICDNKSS

[6] = molecular target: Plasmodium falciparum protein kinase 6 (PK6, PF3D7_1337100) (UniProt Q8IDW1); experiment: PfPK6 kinase inhibitors, biochemical, TCAMS library (AID 1159586); details: recombinant PfPK6, Kinase-Glo ATP depletion luminescence
Chain of Plasmodium falciparum protein kinase 6 (PK6, PF3D7_1337100) (Q8IDW1 1-305): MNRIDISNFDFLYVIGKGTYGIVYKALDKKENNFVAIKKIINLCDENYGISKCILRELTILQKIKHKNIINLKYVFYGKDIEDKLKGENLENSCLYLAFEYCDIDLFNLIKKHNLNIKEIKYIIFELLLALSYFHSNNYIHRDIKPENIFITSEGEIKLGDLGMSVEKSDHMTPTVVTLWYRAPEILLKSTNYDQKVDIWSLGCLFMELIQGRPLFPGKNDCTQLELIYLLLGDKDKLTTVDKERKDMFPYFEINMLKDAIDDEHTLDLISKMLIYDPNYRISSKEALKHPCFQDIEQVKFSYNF

[7] = molecular target: Protein kinase 7 (PK7), Plasmodium falciparum 3D7 (PF3D7_0213400) (UniProt Q7YTF7); experiment: inhibition of Plasmodium PK7 catalytic activity – biochemical, TCAMS antimalarial set, Kinase-Glo luminescence (AID 1159587); details: recombinant PfPK7, Kinase-Glo ATP depletion luminescence
Chain of Protein kinase 7 (PK7), Plasmodium falciparum 3D7 (PF3D7_0213400) (Q7YTF7 1-343): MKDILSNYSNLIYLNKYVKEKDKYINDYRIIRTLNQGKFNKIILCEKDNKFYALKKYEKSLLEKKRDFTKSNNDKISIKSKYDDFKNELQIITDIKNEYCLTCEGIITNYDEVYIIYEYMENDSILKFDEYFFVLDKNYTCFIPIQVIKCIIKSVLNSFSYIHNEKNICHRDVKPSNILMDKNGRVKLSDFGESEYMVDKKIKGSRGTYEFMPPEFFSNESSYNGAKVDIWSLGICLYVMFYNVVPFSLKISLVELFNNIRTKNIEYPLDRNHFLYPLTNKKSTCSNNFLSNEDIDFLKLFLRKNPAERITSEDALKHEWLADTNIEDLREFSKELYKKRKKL

[8] = molecular target: Calcium-dependent protein kinase 4 (Plasmodium falciparum (isolate 3D7)) (UniProt Q8IBS5); experiment: PfCDPK4 kinase inhibitors, biochemical, TCAMS library (AID 1159588; cut-off not given, nearly all actives have IC50 up to about 0.91 µM); details: recombinant PfCDPK4, Kinase-Glo ATP depletion luminescence
Chain of Calcium-dependent protein kinase 4 (Plasmodium falciparum (isolate 3D7)) (Q8IBS5 whole entry, looked up): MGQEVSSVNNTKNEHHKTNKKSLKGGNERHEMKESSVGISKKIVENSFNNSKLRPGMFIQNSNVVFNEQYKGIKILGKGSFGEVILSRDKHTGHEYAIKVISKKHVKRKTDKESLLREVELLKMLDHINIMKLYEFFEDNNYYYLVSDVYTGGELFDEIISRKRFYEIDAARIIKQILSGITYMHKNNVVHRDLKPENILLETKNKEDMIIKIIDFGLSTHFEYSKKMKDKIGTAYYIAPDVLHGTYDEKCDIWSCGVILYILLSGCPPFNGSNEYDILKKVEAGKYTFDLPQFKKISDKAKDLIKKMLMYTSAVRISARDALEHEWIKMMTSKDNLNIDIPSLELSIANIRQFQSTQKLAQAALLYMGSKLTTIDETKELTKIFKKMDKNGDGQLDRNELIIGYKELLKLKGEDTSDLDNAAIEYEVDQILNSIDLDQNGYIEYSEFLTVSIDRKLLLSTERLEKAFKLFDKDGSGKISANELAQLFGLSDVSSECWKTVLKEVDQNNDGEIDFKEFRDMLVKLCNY

Cc1cccc(Nc2nccc(NCC(O)c3ccc(C(F)(F)F)cc3)n2)c1 (stereo not given)
inactive: inhibition [2] 11% | inhibition [3] 0% | outcome [5] | outcome [6] | outcome [7] | outcome [8]
active: growth inhibition [1] 54% | growth inhibition [4] 101%

CCCC(C)Nc1nc(C)cc(N[C@@H](Cc2ccccc2)C(=O)NCCc2ccccc2)n1 (stereo not given in full)
active: growth inhibition [1] 68% | growth inhibition [4] 97%
inactive: inhibition [2] 11% | inhibition [3] -3% | outcome [5] | outcome [6] | outcome [7] | outcome [8]

CCCOc1ccccc1-c1nc2[nH]c3c(c2c(=O)[nH]1)CCN(C)C3
inactive: inhibition [2] 8% | inhibition [3] -6% | outcome [5] | outcome [6] | outcome [7] | outcome [8]
active: growth inhibition [1] 70% | growth inhibition [4] 87%

N#Cc1ccc2c(c1)CCN(CCC1CCC(NC(=O)/C=C/c3c[nH]c4ccc(F)cc34)CC1)CC2 (stereo not given)
inactive: inhibition [2] 18% | inhibition [3] 4% | outcome [5] | outcome [6] | outcome [7] | outcome [8]
active: growth inhibition [1] 83% | growth inhibition [4] 101%

CN(C)CCOc1ccc(N2CCN(CCCCNC(=O)c3ccc(/C=C/c4cc(Cl)cc(Cl)c4)cc3)CC2)cc1
inactive: inhibition [3] 1% | outcome [5] | outcome [6] | outcome [7] | outcome [8]
active: growth inhibition [1] 84% | inhibition [2] 97% | growth inhibition [4] 98%

CCCN(CCC)C(=O)c1cc(-c2cccc(C)c2)nc2ccccc12
inactive: inhibition [2] 17% | inhibition [3] -6% | outcome [5] | outcome [6] | outcome [7] | outcome [8]
active: growth inhibition [1] 59% | growth inhibition [4] 86%

COc1cc(CNC[C@@H](O)[C@H](Cc2ccccc2)NC(=O)c2cc(C3CCCC3)cc(N3CCCS3(=O)=O)c2)cc(OC)c1
inactive: inhibition [2] 31% | inhibition [3] 2% | outcome [5] | outcome [6] | outcome [7] | outcome [8]
active: growth inhibition [1] 94% | growth inhibition [4] 95%

Cc1c(NC(=O)COc2ccc(Cl)cc2C(=O)c2cc(F)cc(C(F)(F)F)c2)ccc2ncsc12
active: growth inhibition [4] 86%
inactive: growth inhibition [1] 18% | inhibition [2] -2% | inhibition [3] -2% | outcome [5] | outcome [6] | outcome [7] | outcome [8]

COc1ccc(CN(C)CCOc2ccc(NC(=O)c3cccc4c(=O)cc(-c5ccccc5)[nH]c34)cc2)cc1OC
inactive: growth inhibition [1] 44% | inhibition [2] 13% | inhibition [3] -3% | outcome [5] | outcome [6] | outcome [7] | outcome [8]
active: growth inhibition [4] 98%

Fc1ccc2nc(Nc3nc(-c4ccccn4)cs3)sc2c1
active: growth inhibition [1] 100% | growth inhibition [4] 102%
inactive: inhibition [2] 42% | inhibition [3] 3% | outcome [5] | outcome [6] | outcome [7] | outcome [8]

CCN1CCN(Cc2ccc(-c3ccc(NS(=O)(=O)c4cccc5cccnc45)cc3)cc2)CC1
inactive: growth inhibition [1] 42% | inhibition [2] 29% | inhibition [3] -2% | outcome [5] | outcome [6] | outcome [7] | outcome [8]
active: growth inhibition [4] 90%

CCCCCC(C)N=C(Nc1ccc(C#N)cc1O)Nc1ccccc1Br (stereo not given)
inactive: inhibition [2] 2% | inhibition [3] -3% | outcome [5] | outcome [6] | outcome [7] | outcome [8]
active: growth inhibition [1] 95% | growth inhibition [4] 98%

O=C(OCc1ccccn1)c1nc2ccccc2[nH]1
active: growth inhibition [1] 97% | inhibition [2] 63% | growth inhibition [4] 92%
inactive: inhibition [3] -2% | outcome [5] | outcome [6] | outcome [7] | outcome [8]

O=C(Nc1cccc(-c2cccc(-c3nc4ccc(F)cc4[nH]3)c2)c1)c1cnc[nH]1
inactive: inhibition [2] 13% | inhibition [3] -1% | outcome [5] | outcome [6] | outcome [7] | outcome [8]
active: growth inhibition [1] 87% | growth inhibition [4] 100%

CN1CCN(CCCNCc2ccccc2-c2cccc(CNCc3ccc4c(c3)OCO4)c2)CC1
inactive: growth inhibition [1] 7% | inhibition [2] 34% | inhibition [3] -1% | outcome [5] | outcome [6] | outcome [7] | outcome [8]
active: growth inhibition [4] 102%

CCOc1ccc2c(NN=Cc3ccccc3F)cc(C)nc2c1
active: growth inhibition [1] 77% | growth inhibition [4] 101%
inactive: inhibition [2] -1% | inhibition [3] -5% | outcome [5] | outcome [6] | outcome [7] | outcome [8]

COc1cccc(CNC[C@@H](O)[C@H](Cc2ccccc2)NC(=O)c2cc(NC(C)C)cc(N3CCCCS3(=O)=O)c2)c1
active: growth inhibition [1] 97% | growth inhibition [4] 89%
inactive: inhibition [2] 1% | inhibition [3] 1% | outcome [5] | outcome [6] | outcome [7] | outcome [8]

NC1=NC(c2ccccc2)(c2ccccc2)C(=O)N1Cc1ccc(-c2cccnc2)cc1
inactive: inhibition [2] 15% | inhibition [3] 5% | outcome [5] | outcome [6] | outcome [7] | outcome [8]
active: growth inhibition [1] 94% | growth inhibition [4] 99%

COc1ccc2ncc(F)c(CCN3CCC(CNCc4cccc5c4OCO5)CC3)c2n1
inactive: growth inhibition [1] 37% | inhibition [2] 39% | inhibition [3] -2% | outcome [5] | outcome [6] | outcome [7] | outcome [8]
active: growth inhibition [4] 93%

CCNc1cc(C(=O)N[C@@H](Cc2ccccc2)[C@H](O)CNC(C)CC(C)C)c(F)c(N2CCCCS2(=O)=O)c1 (stereo not given in full)
active: growth inhibition [1] 66% | growth inhibition [4] 95%
inactive: inhibition [2] 6% | inhibition [3] 4% | outcome [5] | outcome [6] | outcome [7] | outcome [8]

COc1cc(NC(=O)c2cc([N+](=O)[O-])ccc2NC(=O)CNC2CCCCC2C)cc(OC)c1 (stereo not given)
inactive: inhibition [2] -2% | inhibition [3] 3% | outcome [5] | outcome [6] | outcome [7] | outcome [8]
active: growth inhibition [1] 78% | growth inhibition [4] 87%

CCCCCCNC(=O)C1Cc2c([nH]c3ccccc23)C2(CCN(CCc3ccccc3)CC2)N1 (stereo not given)
inactive: growth inhibition [1] 34% | inhibition [2] 41% | inhibition [3] 4% | outcome [5] | outcome [6] | outcome [7] | outcome [8]
active: growth inhibition [4] 96%

COc1cc2c(cc1C(F)(F)F)N(C(=O)Nc1cc(F)cc(-c3cccnn3)c1)CC2
inactive: growth inhibition [1] 34% | inhibition [2] 21% | inhibition [3] 6% | outcome [5] | outcome [6] | outcome [7] | outcome [8]
active: growth inhibition [4] 90%

CS(=O)(=O)NCCCNCc1ccc(-c2cccc(-c3nc4ccc(F)cc4[nH]3)c2)cc1
active: growth inhibition [4] 98%
inactive: growth inhibition [1] 1% | inhibition [2] 15% | inhibition [3] 5% | outcome [5] | outcome [6] | outcome [7] | outcome [8]

COc1cc2ncnc(Nc3ccc4nc(-c5ccccc5)[nH]c4c3)c2cc1OC
inactive: growth inhibition [1] 32% | inhibition [2] 15% | inhibition [3] -5% | outcome [5] | outcome [6] | outcome [7] | outcome [8]
active: growth inhibition [4] 92%

CCC(C(=O)Nc1cc(=O)[nH]c2nc(-c3ccco3)nn12)c1ccccc1 (stereo not given)
inactive: inhibition [2] 2% | inhibition [3] -1% | outcome [5] | outcome [6] | outcome [7] | outcome [8]
active: growth inhibition [1] 68% | growth inhibition [4] 87%

Cc1ccc(C)c2sc(N(CCCn3ccnc3)C(=O)C=Cc3cccs3)nc12
active: growth inhibition [1] 93% | growth inhibition [4] 101%
inactive: inhibition [2] 20% | inhibition [3] 0% | outcome [5] | outcome [6] | outcome [7] | outcome [8]

O=C1c2ccc([N+](=O)[O-])cc2C(=O)N1c1ccc2[nH]ncc2c1
active: growth inhibition [4] 87%
inactive: growth inhibition [1] -1% | inhibition [2] 11% | inhibition [3] -1% | outcome [5] | outcome [6] | outcome [7] | outcome [8]

CCCC1(NC[C@@H](O)[C@H](Cc2ccccc2)NC(=O)c2cc(NCC)cc(N3CCCCS3(=O)=O)c2)CCCC1
inactive: inhibition [2] -1% | inhibition [3] -5% | outcome [5] | outcome [6] | outcome [7] | outcome [8]
active: growth inhibition [1] 97% | growth inhibition [4] 101%

c1ccc(CNCc2cccc(-c3cccc(-c4nc5ccccc5[nH]4)c3)c2)cc1
inactive: growth inhibition [1] 38% | inhibition [2] 12% | inhibition [3] -5% | outcome [5] | outcome [6] | outcome [7] | outcome [8]
active: growth inhibition [4] 102%

COc1ccc(Cl)cc1N1CCN(CCCNC(=O)c2ccc(-c3nc4cc(Cl)c(Cl)cc4[nH]3)c(C)c2)CC1
active: growth inhibition [4] 101%
inactive: growth inhibition [1] -1% | inhibition [2] 4% | inhibition [3] 2% | outcome [5] | outcome [6] | outcome [7] | outcome [8]

Cc1ccc(C2CC(c3cccs3)=NN2C(=O)c2ccc(Br)o2)cc1 (stereo not given)
inactive: inhibition [2] 11% | inhibition [3] 0% | outcome [5] | outcome [6] | outcome [7] | outcome [8]
active: growth inhibition [1] 69% | growth inhibition [4] 99%

CC(C)c1ccc(NC(=O)NCCCC2CCCN(CCCCCNC(=O)/C=C/c3ccc(Cl)c(Cl)c3)C2)cc1 (stereo not given)
inactive: growth inhibition [1] 42% | inhibition [2] 25% | inhibition [3] -2% | outcome [5] | outcome [6] | outcome [7] | outcome [8]
active: growth inhibition [4] 90%

CCOC(=O)c1[nH]c(-c2ccc(Cl)cc2)nc1NC(=S)NCCCN1CCOCC1
active: growth inhibition [4] 92%
inactive: growth inhibition [1] 33% | inhibition [2] 22% | inhibition [3] -4% | outcome [5] | outcome [6] | outcome [7] | outcome [8]

O=C(/C=C/c1ccc(Cl)cc1)NCCCCCN1CCC(c2c[nH]c3ccccc23)CC1
active: growth inhibition [4] 99%
inactive: growth inhibition [1] 15% | inhibition [2] 42% | inhibition [3] 7% | outcome [5] | outcome [6] | outcome [7] | outcome [8]

CCOc1ccc2nc(C)cc(NN=Cc3cccc([N+](=O)[O-])c3)c2c1
active: growth inhibition [1] 93% | growth inhibition [4] 101%
inactive: inhibition [2] 7% | inhibition [3] 0% | outcome [5] | outcome [6] | outcome [7] | outcome [8]

Cc1ccc(NS(=O)(=O)c2cccs2)cc1-c1cccc(C(=O)Nc2ccc(F)cc2)c1
active: growth inhibition [1] 100% | growth inhibition [4] 99%
inactive: inhibition [2] 38% | inhibition [3] 0% | outcome [5] | outcome [6] | outcome [7] | outcome [8]

COc1cccc(-c2ccc(C(=O)NC3CCN(Cc4ccc(N(C)C)cc4)CC3)s2)c1
active: growth inhibition [4] 81%
inactive: growth inhibition [1] 20% | inhibition [2] 8% | inhibition [3] -1% | outcome [5] | outcome [6] | outcome [7] | outcome [8]

CCN(CC)C(=NCCCCCCN=C(NC(N)=NCc1ccc(Cl)cc1)N(CC)CC)NC(N)=NCc1ccc(Cl)cc1
active: growth inhibition [1] 100% | growth inhibition [4] 100%
inactive: inhibition [2] 18% | inhibition [3] -3% | outcome [5] | outcome [6] | outcome [7] | outcome [8]

Clc1nc(Cl)c2c(ccn2Cc2ccccc2)n1
inactive: inhibition [2] -14% | inhibition [3] -11% | outcome [5] | outcome [6] | outcome [7] | outcome [8]
active: growth inhibition [1] 61% | growth inhibition [4] 100%
